Measurements from PubChem BioAssay AID504882 (Broad Institute, 2011).
In all, about 1,200 compounds went through this assay and about 290 (24%) were called active. Another 9% or so got no clear call; they are omitted. A selection follows. Results with a measured potency or affinity are listed apart. A number with no mark means an inactive call. The rule behind the calls is not given here.

Test: LCL viability reduction – cell-based, plate reader, cherry-picks, set 2, cytotoxicity control, dose response (AID 504882);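 note: 0% = neutral control wells and -100% = positive control wells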
Settings: EBV lymphoblastoid cells (LCL) viability; series mostly up to 19.5 µM; activity change, negative = cytotoxicity: at the top concentration

| SMILES | activity change, negative = cytotoxicity [%] |
| --- | --- |
| O=C(N/N=C(/CC(=O)c1cccs1)C(F)(F)F)c1ccc(O)cc1 | 18.3 |
| CCC(C)[C@H](NC(=O)NCc1cccnc1)C(=O)OC (some centres undefined) | 11.4 |
| Cc1cccc(C)c1NC(=O)CN(C)C(=O)c1ccc(-c2cccc(C(F)(F)F)c2)o1 | 25.4 |
| O=C(CN1C(=O)c2ccccc2S1(=O)=O)c1ccc(F)c(F)c1 | 15.6 |
| COc1ccc(-n2c(SCC(=O)Nc3ccc4c(c3)OCO4)nc3c(c2=O)SCC3)cc1 | 16.8 |
| Cc1ccnc(NC(=O)CCC(=O)c2cccs2)c1 | -9.24 |
| COc1ccc(C(=O)Nn2c(SCC(=O)NC3CCCCC3)nc3ccccc3c2=O)cc1 | -5.87 |
| NC(=O)CC(NC(=O)c1ccccc1)c1ccc(NC2CCN(Cc3ccccc3)CC2)c([N+](=O)[O-])c1 (centres undefined) | 18.1 |
| Cc1cccc(Cn2cc(SCC(=O)Nc3nccs3)c3ccccc32)c1 | -0.243 |
| COC(=O)c1c(O)ccc(Oc2ccccc2)c1C(=O)OC | 5.36 |
| COc1ccc2oc(C(=O)NCCc3ccccc3)c(C)c2c1 | -3.62 |
| COc1ccc(-n2c(SCC(=O)Nc3cc(C)on3)nc3c(c2=O)SCC3)cc1 | 17.6 |
| Cc1ccc(-n2ccc(=O)c(C(=O)Nc3ccc(S(=O)(=O)N4CCOCC4)cc3)n2)cc1 | 17.9 |
| O=C1c2ccccc2C(Nc2cccnc2)N1Cc1ccccc1 (centres undefined) | 22.9 |
| COc1cc(/C=N/NC(=O)c2cccc(S(=O)(=O)N3CCOCC3)c2)cc(OC)c1O | 21.9 |
| COc1cc(C(=S)N2CCOCC2)cc(OC)c1OC(=O)c1ccc(F)cc1 | 24.8 |
| O=C(NOCc1ccccc1)c1ccc(Cl)cc1Cl | -4.17 |
| C[C@H]1C[C@H]2[C@@H]3CCC4=CC(=O)C=C[C@]4(C)[C@@]3(F)[C@@H](O)C[C@]2(C)[C@@]1(O)C(=O)CO | 22.7 |
| CC1CCC(NC(=O)CC2Oc3ccccc3NC2=O)CC1 (centres undefined) | 5.69 |
| O=C1CN(C(=O)c2ccc(F)c(S(=O)(=O)N3CCOCC3)c2)c2ccccc2N1 | 14.2 |
| CC(C)c1nnc(NC(=O)c2ccc(N3C(=O)CCC3=O)cc2)s1 | 18 |
| COc1cc2c(cc1OC)-c1cc(Nc3ccc4c(c3)OCCO4)nc(=O)n1CC2 | 19.9 |
| COc1cccc(C(=O)Nc2nc3ccccc3[nH]2)c1 | -12.2 |

| SMILES | activity change, negative = cytotoxicity [%] |
| --- | --- |
| COc1ccccc1C=NN=Cc1ccccc1O | 28.7 |
| CCCC(=O)NCCCc1nc2ccccc2[nH]1 | -0.384 |
| CCc1ccc(-c2nnn(CCC(=O)OC)n2)cc1 | 13.5 |
| COc1cccc(C(=O)CC(=O)C(=O)Nc2ccc(C)cc2Cl)c1 | -18.2 |
| CCc1ccc(/C=C/C(=O)C2C(=O)c3ccccc3C2=O)cc1 | -11.9 |
| O=C(OCc1ccccc1F)c1cc2ccccc2cc1O | 12.3 |
| CCS(=O)(=O)c1nnnn1-c1ccccc1S(C)(=O)=O | -2.8 |
| C[C@H](NC(=O)N1CCn2c1nc1ccccc12)C(=O)NCC1CCCO1 (some centres undefined) | 25.5 |
| CCOC(=O)c1ccc(NC(=S)N2CCSC2c2ccc(OC)cc2)cc1 (centres undefined) | 6.17 |
| COC(=O)c1[nH]c2cccc(C)c2c1NC(=O)CN1CCCc2ccccc21 | 11.1 |
| CC(C)(C)c1nc2c(s1)CCc1onc(-c3ccc(Br)cc3)c1-2 | 7.52 |
| Cc1nc2sc(C(N)=O)c(N)c2c2c1CCCC2 | 8.1 |
| O=C(Nc1ccc(Cl)cc1)c1ccco1 | 1.44 |
| O=C(Nc1ccc2c(c1)nc1n2CCSC1)c1ccco1 | -6.4 |
| CCOC(=O)C1=C(O)/C(=C/c2ccc(CNC(=O)C(=O)Nc3ccc(C)cc3)o2)N=C1C | 51 |
| Nc1cc(=O)[nH]c(SCCSc2cc(Cl)ccc2Cl)n1 | 12.4 |
| CC(C)(C)c1cc(C(=O)NNC(=O)Nc2cccc(Cl)c2)n(Cc2ccccc2)n1 | -0.268 |
| CC(=O)O[C@]1(C(C)=O)CC[C@H]2[C@@H]3C=C(C)C4=CC(=O)CC[C@@H]4[C@H]3CC[C@@]21C | 1.64 |
| O=C(O)c1ccccc1Nc1cccc(OCc2ccc3ccccc3n2)c1 | -17.2 |
| c1ccc2c3c([nH]c2c1)C(C1CCCCC1)N(Cc1ncc[nH]1)CC3 (centres undefined) | 13.2 |
| O=C1c2ccccc2C(Nc2ccc(Cl)cc2)N1CCN1CCOCC1 (centres undefined) | 8.15 |
| Brc1ccc(-c2csc(N3CCCCCC3)n2)cc1 | 18.1 |
| COc1cc(/C=C2\SC(=S)N(NC(=O)c3ccncc3)C2=O)ccc1O | -1.11 |

| SMILES | activity change, negative = cytotoxicity [%] |
| --- | --- |
| CCc1nnc(NC(=O)c2cc(S(=O)(=O)N3CCN(CC)CC3)ccc2Cl)s1 | 3.73 |
| COc1cc2c(=O)n(CC3CCCO3)c(=O)n(CC(=O)Nc3cccc(Cl)c3)c2cc1OC (centres undefined) | 18.9 |
| COc1ccc(NC(=O)N(CCN2CCCC2)Cc2cc3cc(OC)c(OC)cc3[nH]c2=O)cc1 | 5.63 |
| Cc1cccc(C)c1NC(=O)CN(C)CC(=O)Nc1ccccc1Oc1ccccc1 | 11.5 |
| Cc1ccc(C(=O)Nc2ccc3ncccc3c2)cc1 | 21.2 |
| O=C(O)c1c2c(nc3ccccc13)/C(=C/c1ccc(O)cc1)CC2 | 10 |
| CSc1nc(C)cc(C)c1C#N | 3.6 |
| CC1(C)CN(Cc2ccccc2)C(=O)[C@H]1CC(=O)Nc1ccccc1 | 2.36 |
| O=C(Cc1cccc2ccccc12)Nc1ccc(-c2cc3ccccc3oc2=O)cc1 | -7.33 |
| NC(=O)c1sc2nccc(Nc3ccccc3)c2c1N | -3.78 |
| CCCCCC(=O)N1CCN(c2ccc(C(C)=O)cc2F)CC1 | 9.94 |
| COc1ccc(C(c2c(C)n(C)n(-c3ccccc3)c2=O)c2c(C)n(C)n(-c3ccccc3)c2=O)c(OC)c1OC | 1.22 |
| CC(C)C(=O)Nc1ccc(C(=O)N/N=C/c2cc(Br)cc(Br)c2O)cc1 | -1.17 |
| CCSc1nc2ccc(OC)cc2cc1C#N | 4.84 |
| COc1ccccc1C(=O)Nc1c[nH]c(=O)[nH]c1=O | 23.5 |
| CN1OC[C@@H]2CN[C@H](c3ccc(-c4cc5ccccc5o4)cc3)C[C@@H]21 | 49.6 |
| O=C(O)CN1C(=O)/C(=C\c2ccccc2OCc2ccc(Cl)cc2Cl)SC1=S | 10.7 |
| COc1cc(/C=N/NC(=S)Nc2cccc(C(=O)O)c2)ccc1O | 12.8 |
| S=C(N/N=C/c1ccc2ncccc2c1)Nc1cccnc1 | 7.27 |
| OCCN(CCO)CC(O)COCCC12CC3CC(CC(C3)C1)C2 (centres undefined) | 4.48 |
| O=C(Nc1cnc2ccccn2c1=O)c1ccc(Cl)cc1Cl | 11.6 |
| O=C(O)c1ccc(C=NN=C2c3ccccc3-c3ccccc32)cc1 | 9.04 |
| CC(=O)c1ccc(N2CCN(c3ccnc4cc(Cl)ccc34)CC2)cc1 | 11.5 |
